These sequences were tested on VDR:RXRa (NR concentration 270 nM, RXRa partner concentration 90 nM) (assay: PBM binding z-score (relative to random genomic background probes); higher = stronger binding; sequences stand for … in GC…GCGATTGACAGCGTAGAATGAAGG).
Experimental: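 Protein-binding microarray (Agilent 4x180K custom design, double-stranded 60-nt probes: 5' GC cap, 34-nt variable region, 24-nt constant primer region; full probe sequence given). Purified or IVT nuclear receptor:RXRα heterodimers (3:1 NR:RXRα, mostly 270:90 nM) or homodimers were incubated for 1 h in PBS with 2% milk and no ligand, then detected with Alexa488 antibodies. Fluorescence from o1-orientation probes (~5 replicates averaged) was converted to z-scores against 500 random hg19 background probes. Variable regions are seed direct-repeat (DR0–DR5) sites, all their single-nucleotide variants and half-site ablations.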

Row | Sequence | PBM binding z-score
1 | TTCCCAAGGTGAAAGGTCGTTGATGCACGCCTTG | 3.35
2 | GCTTCTAGGTCAACTGATGGTCAGCTAAAGCTCG | 2.06
3 | CAAACTAGGACACGAAAGGTCAAAGTCGAATGAC | 4.78
4 | TCATATAGGTAAAGGCGAAAGTCGAACGATATGA | 0.324
5 | ACTATTAGTTGAGACGAGGGCAGCCGATAGGTTG | 0.339
6 | ATCTCTAGGTAACAGTTCAGTGAATCCCGAGGAT | 0.208
7 | AAAATGAGGTTATACGTAGATCAGGGAAGAAAGT | 1.65
8 | CGTTCAAGGTCAATGCTAGGTCAGTGAAAGCATT | 4.78
9 | TAGCCTAGGTCATTCACGGGCCAGTATAGAAAGC | 2.28
10 | CGTATTAGTTGACCATAAGGGCAACCGAAGCTCG | 0.396
11 | CCTACTGGGCCAAGGACATTGATCAGTCAAAGCA | -0.496
12 | ACTCGCAGGACAAAGGTCAGAGCTACGCCAGTGA | 2.77
13 | ATCTCTAGGTAAAGTTCAGGGAAAGATCGATAGA | 1.73
14 | ATCTCTAGGTAAGACTCAGTTGAGTGAAGAACGC | -0.0518
15 | TAGCCTAGGTCATTGGGCCCGTATAGTACGCATC | 2.74
16 | CGTCCAAGGTCAATGCCAGGTCAGTGAAAGCATT | 4.96
17 | TCATATAGGTAATCCAGGTGAAAGTCGGCATCTA | 1.1
18 | CCGACTGTGGCAAGGTTACCATAACGCACAGCCA | 0.0735
19 | TCTAGTAGATCAAGCAGGTTAAGAAAGCCTGAGT | 0.576
20 | GGAACGAGGGCATTCGAGTTGAAAGCATGGCGAT | 3.59

Row | Sequence | PBM binding z-score
21 | GCAGACAGGCGAAACGCAGGTAACTCAGGGTGGC | -0.853
22 | TAGCCTAGGTCATGCAGGGGCCAGTATAGAAAGC | 2.7
23 | CGTCCAAGGTCAGAGAGGTCAATGAATGCCGAGT | 7.79
24 | CCTACTAGGCCAAAGGTCATTGATTCCAATGCTC | 5.12
25 | GCTAGTTGGTCCGTAAAAGGTCACACACCGGTCG | 3.97
26 | ATACAAAGGTGATCGTGAGGTCGTTGATACTAAC | 4.59
27 | AATTCAGGGTCATCGTAGGCCAGAGTACGCACAG | 5.7
28 | GCAGACACGTGAAACGCAGGTAACTCAGGGTGGC | -0.854
29 | TCTGCTAGGTCAGTTGGTCAGCGAACGAGCTGCC | 0.114
30 | GCAGACAGGTGAAACGCGGGTAACTCAGGGTGGC | -0.339
31 | CAAACTAGGTCAAGAGCTCAAAGTCCGCTTCCCG | 1.29
32 | CCTTACGGGTCACGAGGTTATAGAACGACGAGCG | 5.31
33 | TCTAGCAAGCCAGAGGGTCACTCAAGAGGTACGG | 1.32
34 | ATCTCTAGGTACAGATAGTTCAGTGAATGCAAAT | 1.18
35 | ATCGAAAGGTCGACGAGGTGAGTCTACACCGTTT | 5.5
36 | CCTTTTAGTTGACCATAAGGGCAACCGAAGCTCG | 1.28
37 | ACTAGCAGGCCAAGGGTCACGCAAGATTAGTCCG | 3.76
38 | ATATGTAGGTTAAGGGTCGTTCAGGTTGGTTCGC | 3.88
39 | TTACCTAGGTGAAAGGTCGTTGATGCACGCCTTG | 2.75
40 | CCAGACAGGTGAGAGGGTAACTCAGCCTCGATTA | -0.0785

— the supplement of paper PMC6555819
